Parameters in all cases: scale not given: direction of the effect not stated beside the values
In assay [1] the target is Protein translocase subunit SecA (Escherichia coli (strain K12)) (UniProt P10408). In words: Assay to Identify E. coli SecA ATPase Inhibitors. It is filed as functional. As to conditions: 30 µM.
Assay [2] addresses T1, Ubiquitin-activating enzyme e1, putative (Leishmania donovani (strain BPK282A1)) (UniProt E9BSI1).
T1 sequence (whole entry): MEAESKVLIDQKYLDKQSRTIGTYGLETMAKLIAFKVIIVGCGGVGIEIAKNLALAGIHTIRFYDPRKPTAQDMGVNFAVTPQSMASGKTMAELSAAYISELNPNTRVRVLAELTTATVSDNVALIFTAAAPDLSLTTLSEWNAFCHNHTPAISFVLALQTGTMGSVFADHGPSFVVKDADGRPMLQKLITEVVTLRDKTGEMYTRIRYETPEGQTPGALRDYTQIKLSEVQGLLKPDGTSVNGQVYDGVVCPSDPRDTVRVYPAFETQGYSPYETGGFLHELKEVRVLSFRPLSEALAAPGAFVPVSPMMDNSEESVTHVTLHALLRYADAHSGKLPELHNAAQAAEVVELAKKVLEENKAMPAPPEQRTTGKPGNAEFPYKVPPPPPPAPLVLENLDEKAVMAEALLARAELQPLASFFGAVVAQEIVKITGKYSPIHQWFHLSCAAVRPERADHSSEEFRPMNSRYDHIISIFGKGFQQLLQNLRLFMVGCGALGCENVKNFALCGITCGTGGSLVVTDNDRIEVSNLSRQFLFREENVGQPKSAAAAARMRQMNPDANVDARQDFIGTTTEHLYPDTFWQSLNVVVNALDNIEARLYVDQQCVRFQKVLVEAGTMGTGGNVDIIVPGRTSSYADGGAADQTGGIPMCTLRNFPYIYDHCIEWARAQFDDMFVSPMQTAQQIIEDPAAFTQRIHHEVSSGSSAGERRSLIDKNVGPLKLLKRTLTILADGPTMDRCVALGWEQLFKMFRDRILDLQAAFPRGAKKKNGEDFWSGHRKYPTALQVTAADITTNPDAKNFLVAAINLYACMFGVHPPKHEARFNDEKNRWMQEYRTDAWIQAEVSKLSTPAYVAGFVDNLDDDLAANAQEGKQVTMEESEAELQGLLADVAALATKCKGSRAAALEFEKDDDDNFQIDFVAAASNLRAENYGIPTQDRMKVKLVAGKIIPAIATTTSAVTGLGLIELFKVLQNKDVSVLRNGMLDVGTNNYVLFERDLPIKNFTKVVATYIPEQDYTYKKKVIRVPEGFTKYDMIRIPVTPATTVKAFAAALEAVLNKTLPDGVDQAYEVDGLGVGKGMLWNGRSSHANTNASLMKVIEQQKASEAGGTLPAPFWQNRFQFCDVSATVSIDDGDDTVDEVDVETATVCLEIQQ
In words: Leishmania donovani Ubiquitin Activating Enzyme (LdE1). As to conditions: 30 µM. It is filed as functional.

Assay [3] has as its target AMP-activated protein kinase, AMPK (Homo sapiens) (UniProt P54646+O43741+P54619+Q9UGJ0+Q9Y478+Q13131+Q9UGI9). The assay can be described thus: AMP-dependent Kinase enzyme assay. An in vitro enzyme assay that detects ADP turnover that is directly proportional to AMPK activity. This uses naive AMPK that is activated during the assay with MK-8722. It is filed as functional. As to conditions: 30 µM.

Assay [4] deals with Sialic acid-binding Ig-like lectin 9 (Homo sapiens) (UniProt Q9Y336). The assay can be described thus: Hs-Siglec9 ALPHAscreen SOP 20170721. As to conditions: 10 µM. For orientation: Bead proximity is the source of the signal in Alpha formats.
For the next assay, the system named is Trypanosoma cruzi. In words: Trypanosoma cruzi phosphomannomutase and mannose-1-phosphate guanylyltransferase assay. Type of assay: functional. As to conditions: 10 µM.
Assay [5] has as its target T2, Arginase-2, mitochondrial (Homo sapiens) (UniProt P78540).
T2 sequence (whole entry): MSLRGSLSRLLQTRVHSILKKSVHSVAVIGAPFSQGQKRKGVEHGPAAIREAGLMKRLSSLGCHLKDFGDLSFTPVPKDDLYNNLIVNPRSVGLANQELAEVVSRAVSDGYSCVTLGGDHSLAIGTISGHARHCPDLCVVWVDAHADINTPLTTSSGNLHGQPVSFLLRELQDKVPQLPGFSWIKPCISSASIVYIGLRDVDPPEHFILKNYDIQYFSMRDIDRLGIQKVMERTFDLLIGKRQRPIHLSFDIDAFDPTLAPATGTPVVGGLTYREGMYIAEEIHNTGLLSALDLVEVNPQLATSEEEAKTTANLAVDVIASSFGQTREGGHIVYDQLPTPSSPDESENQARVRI
In words: in vitro enzyme assay to detect the production of urea directly proportional to the activity of Arginase II. Further: in the data most compounds retested in dose-response had high values. Type of assay: functional. As to conditions: 33.3 µM.

For assay [6], the target named is T3, Proteasome subunit beta (Trypanosoma cruzi) (UniProt O96673).
T3 sequence (whole entry): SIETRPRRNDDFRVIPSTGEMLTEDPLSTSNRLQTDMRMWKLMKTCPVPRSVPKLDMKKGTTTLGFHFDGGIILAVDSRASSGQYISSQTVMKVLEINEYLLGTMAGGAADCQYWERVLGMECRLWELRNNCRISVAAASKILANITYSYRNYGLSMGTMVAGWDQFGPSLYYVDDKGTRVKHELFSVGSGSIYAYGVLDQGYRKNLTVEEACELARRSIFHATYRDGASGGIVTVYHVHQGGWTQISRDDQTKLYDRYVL
In words: Trypanosoma cruzi proteasome chymotrypsin-like activity (TcProtChymo) assay. Further: in the data most compounds retested in dose-response had high values. It is filed as functional. As to conditions: 9.37 µM.

For a further assay, the species on record is Homo sapiens. In words: To identify inhibition of the IFN signalling (Jak-Stat) pathway via expression of an eGFP reporter gene under the control of an IFN-stimulated response element (ISRE) containing MxA promoter. Type of assay: functional. As to conditions: 30 µM. (In general: A reporter such as luciferase makes a cellular process visible.)
For assay [7], the target named is T4, Tyrosyl-tRNA synthetase, putative (Trypanosoma cruzi (strain CL Brener)) (UniProt Q4DSP6).
T4 sequence (whole entry): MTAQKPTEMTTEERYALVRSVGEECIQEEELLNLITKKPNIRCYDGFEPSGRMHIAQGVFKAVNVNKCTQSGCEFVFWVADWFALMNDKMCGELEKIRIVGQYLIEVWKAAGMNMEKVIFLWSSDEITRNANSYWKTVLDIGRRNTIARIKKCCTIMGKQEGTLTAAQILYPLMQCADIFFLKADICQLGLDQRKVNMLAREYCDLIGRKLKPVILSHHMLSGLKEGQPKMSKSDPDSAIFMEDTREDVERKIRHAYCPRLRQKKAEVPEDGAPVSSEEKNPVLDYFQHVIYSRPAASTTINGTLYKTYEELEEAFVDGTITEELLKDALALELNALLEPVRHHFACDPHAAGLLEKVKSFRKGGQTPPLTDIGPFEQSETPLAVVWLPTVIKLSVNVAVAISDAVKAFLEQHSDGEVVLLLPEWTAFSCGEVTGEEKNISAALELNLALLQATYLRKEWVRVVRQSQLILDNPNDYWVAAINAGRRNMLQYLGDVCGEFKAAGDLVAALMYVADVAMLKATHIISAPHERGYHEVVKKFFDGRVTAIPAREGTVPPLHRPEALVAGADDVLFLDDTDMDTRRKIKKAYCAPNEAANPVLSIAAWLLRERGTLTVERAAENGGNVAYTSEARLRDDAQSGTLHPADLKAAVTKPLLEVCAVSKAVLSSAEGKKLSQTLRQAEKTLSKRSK
The assay can be described thus: Trypanosoma cruzi tyrosyl tRNA synthetase (TcYRS) _High Tyrosine SOP. Further: in the data most compounds retested in dose-response had high values. It is filed as functional. As to conditions: 30 µM.

Assay [8] has as its target T4, Tyrosyl-tRNA synthetase, putative (Trypanosoma cruzi (strain CL Brener)). The assay can be described thus: Trypanosoma cruzi tyrosyl tRNA synthetase (TcYRS) SOP. Type of assay: functional. As to conditions: 30 µM.
For assay [9], the target named is Chromo domain-containing protein 1 (Saccharomyces cerevisiae (strain ATCC 204508 / S288c) (Baker's yeast)) (UniProt P32657). In words: ScCHD-1 Enzyme Inhibition Assay. Further: in the data most compounds retested in dose-response had high values. It is filed as functional. As to conditions: 30 µM.

We go through eleven compounds from ChEMBL document CHEMBL3988442, “University of Dundee, Small-Polar-MMV Screening Library” (2021).

Each structure is given as a SMILES string. For some of these results: Potency and affinity values are given separately.

Chain of Protein translocase subunit SecA (Escherichia coli (strain K12)) (P10408 whole entry): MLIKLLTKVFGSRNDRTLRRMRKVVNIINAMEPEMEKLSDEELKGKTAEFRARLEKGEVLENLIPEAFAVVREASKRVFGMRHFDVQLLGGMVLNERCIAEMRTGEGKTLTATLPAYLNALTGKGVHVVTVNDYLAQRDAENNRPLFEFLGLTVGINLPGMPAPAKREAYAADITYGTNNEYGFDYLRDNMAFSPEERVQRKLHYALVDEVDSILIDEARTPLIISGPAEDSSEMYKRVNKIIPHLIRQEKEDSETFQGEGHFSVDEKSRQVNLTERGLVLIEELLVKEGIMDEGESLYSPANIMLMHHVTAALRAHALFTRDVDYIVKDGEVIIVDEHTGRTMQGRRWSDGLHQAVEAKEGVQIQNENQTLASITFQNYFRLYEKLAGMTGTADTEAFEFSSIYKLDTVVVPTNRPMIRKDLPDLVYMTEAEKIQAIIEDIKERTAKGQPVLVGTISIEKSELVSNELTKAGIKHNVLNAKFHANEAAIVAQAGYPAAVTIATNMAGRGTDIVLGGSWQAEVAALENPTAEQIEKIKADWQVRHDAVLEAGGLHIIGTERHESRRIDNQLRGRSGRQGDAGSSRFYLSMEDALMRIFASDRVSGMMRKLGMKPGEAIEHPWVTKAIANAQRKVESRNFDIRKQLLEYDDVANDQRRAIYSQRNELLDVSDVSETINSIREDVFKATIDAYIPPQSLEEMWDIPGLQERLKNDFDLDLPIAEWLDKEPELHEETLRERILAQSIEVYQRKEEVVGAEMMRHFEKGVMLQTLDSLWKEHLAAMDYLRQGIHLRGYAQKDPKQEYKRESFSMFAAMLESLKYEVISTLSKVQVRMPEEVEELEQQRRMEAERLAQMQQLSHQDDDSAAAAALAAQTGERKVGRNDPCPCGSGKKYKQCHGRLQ
Chain of Chromo domain-containing protein 1 (Saccharomyces cerevisiae (strain ATCC 204508 / S288c) (Baker's yeast)) (P32657 whole entry, the tested form may be a part): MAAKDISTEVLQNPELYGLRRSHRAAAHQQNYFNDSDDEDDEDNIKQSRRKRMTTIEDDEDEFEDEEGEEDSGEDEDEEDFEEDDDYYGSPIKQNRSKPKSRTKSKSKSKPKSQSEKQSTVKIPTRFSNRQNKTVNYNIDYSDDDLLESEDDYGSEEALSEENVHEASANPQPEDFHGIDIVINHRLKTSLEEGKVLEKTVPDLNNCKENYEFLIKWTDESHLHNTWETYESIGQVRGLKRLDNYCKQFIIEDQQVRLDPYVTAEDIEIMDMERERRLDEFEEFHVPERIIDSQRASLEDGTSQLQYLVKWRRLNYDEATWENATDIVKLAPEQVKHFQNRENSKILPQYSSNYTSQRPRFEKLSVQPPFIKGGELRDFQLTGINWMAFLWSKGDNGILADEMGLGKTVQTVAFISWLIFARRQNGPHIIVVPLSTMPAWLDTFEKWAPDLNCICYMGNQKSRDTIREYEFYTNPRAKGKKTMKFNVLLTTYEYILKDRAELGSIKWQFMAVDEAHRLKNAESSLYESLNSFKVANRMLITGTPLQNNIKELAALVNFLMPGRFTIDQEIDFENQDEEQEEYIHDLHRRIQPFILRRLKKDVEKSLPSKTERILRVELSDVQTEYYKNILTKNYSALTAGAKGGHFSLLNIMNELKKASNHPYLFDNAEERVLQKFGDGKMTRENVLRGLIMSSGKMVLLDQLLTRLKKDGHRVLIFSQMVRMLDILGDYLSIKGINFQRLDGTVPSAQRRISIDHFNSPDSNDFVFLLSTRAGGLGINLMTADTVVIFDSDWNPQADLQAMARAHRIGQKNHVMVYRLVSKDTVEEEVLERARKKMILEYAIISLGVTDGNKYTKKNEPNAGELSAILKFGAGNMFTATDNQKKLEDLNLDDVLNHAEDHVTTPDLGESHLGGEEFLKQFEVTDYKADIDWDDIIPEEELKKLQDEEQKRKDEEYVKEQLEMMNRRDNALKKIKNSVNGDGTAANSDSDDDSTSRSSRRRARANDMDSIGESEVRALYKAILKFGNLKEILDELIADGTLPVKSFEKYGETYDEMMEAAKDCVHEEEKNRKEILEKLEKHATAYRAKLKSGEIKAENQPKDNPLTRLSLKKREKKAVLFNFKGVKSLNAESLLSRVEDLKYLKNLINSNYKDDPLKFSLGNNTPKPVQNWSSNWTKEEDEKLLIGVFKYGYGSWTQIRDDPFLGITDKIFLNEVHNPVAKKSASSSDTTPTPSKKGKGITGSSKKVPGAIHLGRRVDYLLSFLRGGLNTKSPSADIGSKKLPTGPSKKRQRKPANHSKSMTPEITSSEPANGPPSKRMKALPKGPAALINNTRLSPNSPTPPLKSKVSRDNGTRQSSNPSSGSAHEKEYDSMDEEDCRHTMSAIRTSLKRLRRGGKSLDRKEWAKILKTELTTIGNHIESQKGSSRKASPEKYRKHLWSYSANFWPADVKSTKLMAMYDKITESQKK
Chain of Sialic acid-binding Ig-like lectin 9 (Homo sapiens) (Q9Y336 whole entry): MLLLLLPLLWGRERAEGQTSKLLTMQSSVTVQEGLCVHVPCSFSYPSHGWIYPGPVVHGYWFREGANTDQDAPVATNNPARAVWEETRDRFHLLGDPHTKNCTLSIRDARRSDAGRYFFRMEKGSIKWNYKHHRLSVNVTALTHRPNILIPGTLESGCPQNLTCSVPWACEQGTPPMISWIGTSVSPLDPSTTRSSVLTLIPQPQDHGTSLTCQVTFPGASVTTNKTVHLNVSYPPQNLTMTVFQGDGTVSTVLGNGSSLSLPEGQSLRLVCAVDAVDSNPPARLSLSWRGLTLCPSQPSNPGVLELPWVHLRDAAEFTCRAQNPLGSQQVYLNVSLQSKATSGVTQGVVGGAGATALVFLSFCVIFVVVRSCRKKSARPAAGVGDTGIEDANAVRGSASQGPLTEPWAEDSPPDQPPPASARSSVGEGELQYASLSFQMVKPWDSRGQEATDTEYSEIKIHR

For `Cc1ccc(C)c(NC(=O)Nc2c[nH]c(=O)[nH]c2=O)c1`, the Percent Effect was 3.77% in assay [1]; 13% in assay [2]; -1.87% in assay [3]; -3.33% in assay [4]; -4.44% in the assay with Trypanosoma cruzi; 11% in assay [5]. Besides, the Percent Effect is 4.7% in [6]; 7.57% in the assay filed under Homo sapiens; 2.12% in assay [7]; 3.85% in [8]; -8.57% in assay [9].

In the case of `O=C(NC1(c2nnn(Cc3ccncc3)n2)CCCC1)c1ccccc1`, the Percent Effect was -6.65% in assay [1]; 2.67% in assay [2]; -7.02% in assay [3]; 6.6% in assay [4]; 1.85% in the assay with Trypanosoma cruzi; 0.521% in [5]. Further, the Percent Effect in [6] was -25.6%; in the assay listed under Homo sapiens it was -24.1%; in assay [7], 7.1%; in assay [8], 16.1%; in assay [9], -2.08%.

For `O=C(O)[C@@H]1CN(C(=O)c2ccc3[nH]nnc3c2)C[C@H]1c1cccc(F)c1`, the Percent Effect in assay [1] is -4.68%; in assay [2], 11%; in assay [3] it was -5.72%; in assay [4], 8.16%; in the assay on Trypanosoma cruzi it was 6.94%; in [5], -3.99%. For the same compound, the Percent Effect in assay [6] is 12.6%; in the assay filed under Homo sapiens, 3.52%; in assay [7] it was 4.17%; in [8] it was 8.64%; in assay [9], -2.47%.

Turning to `Cc1cccc(COC[C@@H]2CC[C@H]3[C@H](CCN3Cc3ccco3)O2)n1`, the Percent Effect was -0.0692% in assay [1]; 16.4% in assay [2]; -0.44% in assay [3]; 9.35% in assay [4]; 7.74% in the assay on Trypanosoma cruzi; -2.79% in assay [5]. Further, the Percent Effect in [6] was 15.2%; in the assay filed under Homo sapiens, -16.7%; in assay [7], 5.21%; in assay [8], 13.6%; in [9], -7.59%.

Take `CC(C)(NCC(=O)NCCC#N)c1ccc2c(c1)OCCO2`: the Percent Effect was -3.57% in assay [1]; 27% in assay [2]; -8.79% in [3]; 1.26% in [4]; 3.49% with Trypanosoma cruzi; -8.42% in assay [5]. For the same compound, the Percent Effect in assay [6] was 17.3%; in the assay listed under Homo sapiens, 3.81%; in assay [7], 4.43%; in assay [8], 23.5%; in assay [9] it was -9.99%.

`CN(CCO)C[C@@H]1CN(C(=O)c2c(F)cccc2Cl)C[C@@H]1CO`: the Percent Effect is -3.86% in [1]; 0% in assay [2]; 1.2% in assay [3]; 6% in assay [4]; -2.06% in the assay on Trypanosoma cruzi; 2.76% in assay [5]. In addition, the Percent Effect in [6] is 15.6%; in the assay listed under Homo sapiens it was 9.06%; in assay [7], 3.23%; in [8], 3.7%; in [9] it was -2.59%.

As to `Cc1ccoc1C(=O)N1C[C@@H]2[C@@H](C1)OCC(=O)N2Cc1cccnc1`, the Percent Effect in assay [1] is -4.32%; in assay [2], -15.6%; in assay [3], -0.37%; in assay [4] it was 0.332%; in the assay on Trypanosoma cruzi it was -2.86%; in [5], 3.23%. Besides, the Percent Effect is 2.96% in assay [6]; 19.8% in the assay listed under Homo sapiens; -27.5% in assay [7]; -47.4% in [8]; 5.56% in assay [9].

In the case of `CC(C)n1cc(CN2CCCN(C(=O)c3ccc[nH]3)CC2)cn1`, the Percent Effect was -1.88% in assay [1]; 13.5% in assay [2]; -0.748% in assay [3]; -5.21% in [4]; 2.73% in the assay on Trypanosoma cruzi; 15.8% in assay [5]. For the same compound, the Percent Effect in [6] was 20.2%; in the assay filed under Homo sapiens, -10.5%; in [7], 12.9%; in assay [8] it was 13.4%; in assay [9], -0.327%.

Take `Cc1cc(C)cc(-c2ccc(CC3(C(=O)O)CCOCC3)cc2)c1`: the Percent Effect in assay [1] was -8.77%; in [2], -4.05%; in [3], 12.1%; in assay [4], -1.64%; in the assay with Trypanosoma cruzi, -3.95%; in [5], -3.48%. Further, the Percent Effect was 1.25% in assay [6]; 18% in the assay filed under Homo sapiens; -20.4% in [7]; -37.7% in assay [8]; -2.15% in assay [9].

`COc1ccccc1CNC(=O)N1CCCC(NS(C)(=O)=O)C1` (stereo unspecified): the Percent Effect in assay [1] is -6.57%; in assay [2] it was -15.6%; in assay [3], -5.52%; in assay [4] it was -17.1%; in the assay on Trypanosoma cruzi it was -3.82%; in [5] it was -2.74%. Moreover, the Percent Effect in [6] is 12.8%; in the assay filed under Homo sapiens, 24%; in assay [7], -25.7%; in assay [8], 7.06%; in assay [9], -22.9%.

Take `CCOc1ccc(S(=O)(=O)NCc2cccnc2N(C)C)cc1`: the Percent Effect in assay [1] is -2.65%; in assay [2], 27.9%; in assay [3], -9.37%; in [4] it was -4.06%; in the assay on Trypanosoma cruzi, 7.08%; in assay [5], -5.7%. Moreover, the Percent Effect was 7.29% in assay [6]; 58.7% in the assay filed under Homo sapiens; 7.39% in assay [7]; 26.6% in [8]; -5.96% in [9].
